Test [1] has as its target Sphingosine kinase 1 (Homo sapiens) (UniProt Q9NYA1). Particulars: at 1 µM.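 Further: mean SPHK1 inhibition value reported from the GSK PKIS kinase panel screen.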
The target of test [2] is T1, Sphingosine kinase 2 (Homo sapiens) (UniProt Q9NRA0).
T1 sequence (whole entry): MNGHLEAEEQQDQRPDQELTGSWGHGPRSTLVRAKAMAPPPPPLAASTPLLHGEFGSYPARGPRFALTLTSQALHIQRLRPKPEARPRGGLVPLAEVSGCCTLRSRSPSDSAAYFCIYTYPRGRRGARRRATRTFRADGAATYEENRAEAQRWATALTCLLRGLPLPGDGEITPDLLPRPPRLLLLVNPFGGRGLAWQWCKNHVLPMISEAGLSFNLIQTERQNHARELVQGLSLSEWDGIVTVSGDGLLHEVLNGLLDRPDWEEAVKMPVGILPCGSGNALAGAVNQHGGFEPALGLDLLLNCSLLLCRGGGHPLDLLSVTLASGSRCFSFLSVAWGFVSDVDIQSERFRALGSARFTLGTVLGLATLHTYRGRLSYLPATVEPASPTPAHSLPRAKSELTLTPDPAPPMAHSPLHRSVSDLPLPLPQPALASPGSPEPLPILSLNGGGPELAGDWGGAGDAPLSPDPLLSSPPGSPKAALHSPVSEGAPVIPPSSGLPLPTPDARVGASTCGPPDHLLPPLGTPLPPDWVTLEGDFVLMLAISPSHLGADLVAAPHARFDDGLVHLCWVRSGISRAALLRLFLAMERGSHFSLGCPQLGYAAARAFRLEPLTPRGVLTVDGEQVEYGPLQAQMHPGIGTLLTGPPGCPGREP
Particulars: at 0.1 µM.

Test [3] has as its target T1, Sphingosine kinase 2 (Homo sapiens). The settings on record: at 1 µM.
Test [4] concerns the target Casein kinase II subunit alpha (Homo sapiens) (UniProt P68400). Particulars: at 0.1 µM.
Test [5] has the same target. Particulars: at 1 µM.
The target in test [6] is T2, Inhibitor of nuclear factor kappa-B kinase subunit alpha (Homo sapiens) (UniProt O15111).
T2 sequence (whole entry): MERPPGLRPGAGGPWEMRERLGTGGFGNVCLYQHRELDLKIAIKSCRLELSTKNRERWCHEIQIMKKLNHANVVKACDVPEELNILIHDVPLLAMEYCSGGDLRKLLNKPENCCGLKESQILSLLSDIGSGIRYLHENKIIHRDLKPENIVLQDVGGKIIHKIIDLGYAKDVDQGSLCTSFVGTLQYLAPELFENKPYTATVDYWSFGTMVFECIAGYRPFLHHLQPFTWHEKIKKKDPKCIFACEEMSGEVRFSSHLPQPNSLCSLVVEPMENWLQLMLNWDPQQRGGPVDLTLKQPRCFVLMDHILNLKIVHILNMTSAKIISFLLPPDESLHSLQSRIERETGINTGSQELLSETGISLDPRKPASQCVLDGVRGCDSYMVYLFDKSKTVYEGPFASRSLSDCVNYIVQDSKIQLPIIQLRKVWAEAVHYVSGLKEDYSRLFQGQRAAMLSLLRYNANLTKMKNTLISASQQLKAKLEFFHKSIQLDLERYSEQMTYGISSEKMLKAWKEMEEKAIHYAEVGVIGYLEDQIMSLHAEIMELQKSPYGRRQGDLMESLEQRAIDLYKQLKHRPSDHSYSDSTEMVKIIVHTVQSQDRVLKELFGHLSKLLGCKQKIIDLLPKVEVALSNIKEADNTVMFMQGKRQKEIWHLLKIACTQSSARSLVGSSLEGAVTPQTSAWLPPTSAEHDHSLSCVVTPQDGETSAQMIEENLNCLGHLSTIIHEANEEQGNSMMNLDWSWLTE
Particulars: at 0.1 µM.

In test [7] the target is T2, Inhibitor of nuclear factor kappa-B kinase subunit alpha (Homo sapiens). Particulars: at 1 µM.
Test [8] concerns the target T3, Inhibitor of nuclear factor kappa-B kinase subunit beta (Homo sapiens) (UniProt O14920).
T3 sequence (whole entry): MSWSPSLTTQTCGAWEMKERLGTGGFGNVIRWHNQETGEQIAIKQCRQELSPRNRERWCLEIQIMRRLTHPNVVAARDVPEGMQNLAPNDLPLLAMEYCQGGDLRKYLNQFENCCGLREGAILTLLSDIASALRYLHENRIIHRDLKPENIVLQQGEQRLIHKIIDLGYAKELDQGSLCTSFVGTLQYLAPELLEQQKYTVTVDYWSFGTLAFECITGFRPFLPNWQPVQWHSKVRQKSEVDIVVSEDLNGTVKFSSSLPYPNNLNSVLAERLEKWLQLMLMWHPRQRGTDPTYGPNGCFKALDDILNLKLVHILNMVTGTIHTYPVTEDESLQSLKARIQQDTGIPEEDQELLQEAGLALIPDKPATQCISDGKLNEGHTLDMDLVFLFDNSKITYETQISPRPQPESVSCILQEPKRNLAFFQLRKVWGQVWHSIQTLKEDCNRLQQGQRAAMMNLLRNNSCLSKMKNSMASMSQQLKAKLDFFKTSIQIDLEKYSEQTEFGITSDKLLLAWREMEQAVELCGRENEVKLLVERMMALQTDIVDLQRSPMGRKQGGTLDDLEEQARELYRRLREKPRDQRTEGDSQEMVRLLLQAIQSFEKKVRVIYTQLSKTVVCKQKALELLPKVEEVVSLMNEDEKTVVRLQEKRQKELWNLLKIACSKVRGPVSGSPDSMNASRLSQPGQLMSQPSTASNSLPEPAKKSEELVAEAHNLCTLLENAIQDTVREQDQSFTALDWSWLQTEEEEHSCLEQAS
The settings on record: at 0.1 µM.

The target in test [9] is T3, Inhibitor of nuclear factor kappa-B kinase subunit beta (Homo sapiens). The settings on record: at 1 µM.
For test [10], the target named is T4, Inhibitor of nuclear factor kappa-B kinase subunit epsilon (Homo sapiens) (UniProt Q14164).
T4 sequence (whole entry): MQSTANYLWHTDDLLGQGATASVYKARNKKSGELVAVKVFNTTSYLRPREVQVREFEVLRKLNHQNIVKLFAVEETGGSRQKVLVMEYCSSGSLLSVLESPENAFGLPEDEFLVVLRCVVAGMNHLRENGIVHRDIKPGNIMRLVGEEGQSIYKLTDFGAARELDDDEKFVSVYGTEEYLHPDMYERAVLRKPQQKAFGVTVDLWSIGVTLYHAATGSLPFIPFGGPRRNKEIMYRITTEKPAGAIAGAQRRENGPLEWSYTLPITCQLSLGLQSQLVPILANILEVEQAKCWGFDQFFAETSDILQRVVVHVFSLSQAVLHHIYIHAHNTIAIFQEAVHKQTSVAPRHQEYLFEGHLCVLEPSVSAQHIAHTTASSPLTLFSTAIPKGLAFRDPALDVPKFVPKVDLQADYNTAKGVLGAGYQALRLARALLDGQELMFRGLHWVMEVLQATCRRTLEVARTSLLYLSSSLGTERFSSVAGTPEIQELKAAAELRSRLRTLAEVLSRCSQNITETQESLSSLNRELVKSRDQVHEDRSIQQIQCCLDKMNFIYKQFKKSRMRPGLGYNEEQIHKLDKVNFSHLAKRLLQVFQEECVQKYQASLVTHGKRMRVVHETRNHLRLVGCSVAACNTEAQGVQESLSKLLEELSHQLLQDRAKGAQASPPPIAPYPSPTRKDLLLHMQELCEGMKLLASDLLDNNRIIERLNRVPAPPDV
The settings on record: at 0.1 µM.

Test [11] addresses T4, Inhibitor of nuclear factor kappa-B kinase subunit epsilon (Homo sapiens). The settings on record: at 1 µM.
Test [12] addresses T5, Serine/threonine-protein kinase Nek1 (Homo sapiens) (UniProt Q96PY6).
T5 sequence (whole entry): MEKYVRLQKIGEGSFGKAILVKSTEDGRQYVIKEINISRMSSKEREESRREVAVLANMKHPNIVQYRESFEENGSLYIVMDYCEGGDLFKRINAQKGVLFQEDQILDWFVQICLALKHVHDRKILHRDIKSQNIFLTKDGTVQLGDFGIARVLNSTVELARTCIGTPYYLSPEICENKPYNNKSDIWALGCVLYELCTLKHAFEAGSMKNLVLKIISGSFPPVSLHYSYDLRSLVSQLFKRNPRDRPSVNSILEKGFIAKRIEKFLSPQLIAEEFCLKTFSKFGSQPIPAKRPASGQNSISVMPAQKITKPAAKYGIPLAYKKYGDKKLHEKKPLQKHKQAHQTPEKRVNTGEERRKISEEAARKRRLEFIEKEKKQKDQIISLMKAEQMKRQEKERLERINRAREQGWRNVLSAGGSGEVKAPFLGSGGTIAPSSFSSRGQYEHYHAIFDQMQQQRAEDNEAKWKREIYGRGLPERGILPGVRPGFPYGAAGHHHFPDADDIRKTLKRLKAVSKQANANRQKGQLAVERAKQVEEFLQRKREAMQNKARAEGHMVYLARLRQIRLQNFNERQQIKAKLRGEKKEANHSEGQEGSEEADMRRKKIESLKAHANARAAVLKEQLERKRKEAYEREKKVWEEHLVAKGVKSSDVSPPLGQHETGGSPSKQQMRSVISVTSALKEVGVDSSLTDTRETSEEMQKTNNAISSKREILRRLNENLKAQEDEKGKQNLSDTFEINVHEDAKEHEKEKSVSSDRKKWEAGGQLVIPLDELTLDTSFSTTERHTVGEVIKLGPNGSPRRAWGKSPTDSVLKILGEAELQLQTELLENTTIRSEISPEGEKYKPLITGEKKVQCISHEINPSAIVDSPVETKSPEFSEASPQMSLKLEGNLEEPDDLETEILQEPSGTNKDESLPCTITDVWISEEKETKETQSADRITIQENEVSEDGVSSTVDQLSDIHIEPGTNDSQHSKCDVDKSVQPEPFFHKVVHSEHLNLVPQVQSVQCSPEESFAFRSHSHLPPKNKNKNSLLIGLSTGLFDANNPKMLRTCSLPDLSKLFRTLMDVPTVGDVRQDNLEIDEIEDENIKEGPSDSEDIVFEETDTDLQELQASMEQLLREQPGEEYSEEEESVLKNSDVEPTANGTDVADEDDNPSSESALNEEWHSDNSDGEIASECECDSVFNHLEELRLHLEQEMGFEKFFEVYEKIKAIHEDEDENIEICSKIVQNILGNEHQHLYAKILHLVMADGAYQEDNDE
Particulars: at 0.1 µM.

For test [13], the target named is T5, Serine/threonine-protein kinase Nek1 (Homo sapiens). Particulars: at 1 µM.
Test [14] deals with T6, Serine/threonine-protein kinase Nek2 (Homo sapiens) (UniProt P51955).
T6 sequence (whole entry): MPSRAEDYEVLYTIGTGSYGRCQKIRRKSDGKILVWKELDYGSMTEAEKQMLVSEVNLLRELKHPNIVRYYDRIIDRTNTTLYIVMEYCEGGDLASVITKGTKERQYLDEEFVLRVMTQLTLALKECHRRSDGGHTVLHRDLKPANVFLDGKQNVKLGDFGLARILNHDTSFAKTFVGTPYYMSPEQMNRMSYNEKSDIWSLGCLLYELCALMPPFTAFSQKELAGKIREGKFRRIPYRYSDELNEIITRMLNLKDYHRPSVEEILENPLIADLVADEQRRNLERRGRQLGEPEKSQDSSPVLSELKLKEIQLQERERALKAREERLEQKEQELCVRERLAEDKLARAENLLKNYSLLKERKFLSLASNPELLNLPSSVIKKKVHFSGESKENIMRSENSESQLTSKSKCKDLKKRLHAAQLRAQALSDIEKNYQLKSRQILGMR
Particulars: at 0.1 µM.

Test [15] has as its target T6, Serine/threonine-protein kinase Nek2 (Homo sapiens). The settings on record: at 1 µM.
Test [16] concerns the target Serine/threonine-protein kinase Nek6 (Homo sapiens) (UniProt Q9HC98). The settings on record: at 0.1 µM.
Test [17] has the same target. Particulars: at 1 µM.
In test [18] the target is Serine/threonine-protein kinase Nek7 (Homo sapiens) (UniProt Q8TDX7). The settings on record: at 0.1 µM.
Test [19] has the same target. Particulars: at 1 µM.
Test [20] concerns the target T7, Serine/threonine-protein kinase Nek9 (Homo sapiens) (UniProt Q8TD19).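 Further: reported value is the mean percent inhibition of NEK9.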
T7 sequence (whole entry): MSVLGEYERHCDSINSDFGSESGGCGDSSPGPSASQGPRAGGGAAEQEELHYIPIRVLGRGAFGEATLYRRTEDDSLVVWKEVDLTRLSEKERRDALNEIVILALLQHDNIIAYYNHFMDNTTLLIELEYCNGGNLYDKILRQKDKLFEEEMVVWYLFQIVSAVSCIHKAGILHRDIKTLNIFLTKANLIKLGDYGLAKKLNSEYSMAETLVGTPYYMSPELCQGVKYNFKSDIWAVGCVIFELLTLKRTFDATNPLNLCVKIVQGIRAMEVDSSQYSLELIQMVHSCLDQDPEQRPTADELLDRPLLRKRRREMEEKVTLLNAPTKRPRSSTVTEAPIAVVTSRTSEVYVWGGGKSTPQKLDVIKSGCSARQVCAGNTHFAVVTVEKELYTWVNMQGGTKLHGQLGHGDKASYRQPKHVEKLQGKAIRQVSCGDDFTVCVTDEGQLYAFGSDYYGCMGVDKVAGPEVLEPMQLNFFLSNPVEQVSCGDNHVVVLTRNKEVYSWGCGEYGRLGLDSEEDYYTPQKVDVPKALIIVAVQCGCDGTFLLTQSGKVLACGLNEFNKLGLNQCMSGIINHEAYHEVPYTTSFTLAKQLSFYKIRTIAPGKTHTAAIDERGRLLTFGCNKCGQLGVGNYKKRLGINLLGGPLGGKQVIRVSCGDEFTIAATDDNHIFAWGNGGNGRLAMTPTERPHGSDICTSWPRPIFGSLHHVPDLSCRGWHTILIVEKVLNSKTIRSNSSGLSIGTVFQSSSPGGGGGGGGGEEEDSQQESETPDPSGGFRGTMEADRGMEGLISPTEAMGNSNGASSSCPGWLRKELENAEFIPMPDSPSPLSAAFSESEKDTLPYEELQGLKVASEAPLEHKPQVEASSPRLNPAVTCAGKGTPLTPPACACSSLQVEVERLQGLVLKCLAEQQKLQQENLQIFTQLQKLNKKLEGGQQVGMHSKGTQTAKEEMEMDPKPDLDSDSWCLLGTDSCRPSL
Particulars: at 0.1 µM.

Results on one molecule are retold here after ChEMBL document CHEMBL1961873, “Compounds: GSK PKIS; Assays: Nanosyn kinase panel” (2012).

For orientation: inhibition means the change of the read-out against control, counted positive when it falls.

Chain of Casein kinase II subunit alpha (Homo sapiens) (P68400 whole entry, looked up): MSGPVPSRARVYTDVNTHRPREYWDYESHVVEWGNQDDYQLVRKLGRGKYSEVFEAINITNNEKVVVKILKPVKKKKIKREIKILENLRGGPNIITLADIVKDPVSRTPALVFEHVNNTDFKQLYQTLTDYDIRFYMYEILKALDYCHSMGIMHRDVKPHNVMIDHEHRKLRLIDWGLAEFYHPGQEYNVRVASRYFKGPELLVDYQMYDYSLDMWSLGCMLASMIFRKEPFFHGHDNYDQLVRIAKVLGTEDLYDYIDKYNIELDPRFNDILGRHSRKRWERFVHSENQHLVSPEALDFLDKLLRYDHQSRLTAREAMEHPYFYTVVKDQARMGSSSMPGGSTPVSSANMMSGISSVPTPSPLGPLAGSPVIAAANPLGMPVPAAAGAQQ
Chain of Serine/threonine-protein kinase Nek6 (Homo sapiens) (Q9HC98 whole entry): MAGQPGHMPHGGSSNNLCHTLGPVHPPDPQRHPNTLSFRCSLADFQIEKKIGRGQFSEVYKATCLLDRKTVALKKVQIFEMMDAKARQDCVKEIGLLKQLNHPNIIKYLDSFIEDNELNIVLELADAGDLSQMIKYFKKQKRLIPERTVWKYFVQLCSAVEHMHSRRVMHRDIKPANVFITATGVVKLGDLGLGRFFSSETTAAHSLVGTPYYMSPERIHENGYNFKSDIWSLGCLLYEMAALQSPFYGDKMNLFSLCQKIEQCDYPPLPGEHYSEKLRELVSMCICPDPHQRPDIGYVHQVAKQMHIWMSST
Chain of Serine/threonine-protein kinase Nek7 (Homo sapiens) (Q8TDX7 whole entry, looked up): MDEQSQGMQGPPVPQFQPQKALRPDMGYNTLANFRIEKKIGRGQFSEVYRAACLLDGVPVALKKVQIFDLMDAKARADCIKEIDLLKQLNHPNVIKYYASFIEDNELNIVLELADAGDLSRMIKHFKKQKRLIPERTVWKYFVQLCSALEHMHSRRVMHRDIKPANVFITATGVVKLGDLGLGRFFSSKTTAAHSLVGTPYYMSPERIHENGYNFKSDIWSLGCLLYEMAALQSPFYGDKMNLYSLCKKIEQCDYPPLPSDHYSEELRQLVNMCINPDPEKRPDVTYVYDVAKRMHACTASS
Chain of Sphingosine kinase 1 (Homo sapiens) (Q9NYA1 whole entry): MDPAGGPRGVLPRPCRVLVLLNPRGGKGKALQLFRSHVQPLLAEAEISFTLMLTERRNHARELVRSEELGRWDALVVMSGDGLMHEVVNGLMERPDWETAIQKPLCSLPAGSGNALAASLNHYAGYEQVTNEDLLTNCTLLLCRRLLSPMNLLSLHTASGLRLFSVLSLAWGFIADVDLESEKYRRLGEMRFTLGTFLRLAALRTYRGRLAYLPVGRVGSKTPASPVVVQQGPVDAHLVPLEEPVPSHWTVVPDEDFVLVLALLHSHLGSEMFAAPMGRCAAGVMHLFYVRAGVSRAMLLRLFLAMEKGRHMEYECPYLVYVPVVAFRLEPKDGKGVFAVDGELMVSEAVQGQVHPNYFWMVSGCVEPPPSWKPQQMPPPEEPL

In the case of `CN1CCC(n2cnc(-c3ccc(F)cc3)c2-c2ccnc(N)n2)CC1`, the inhibition in test [1] is -3.49%; in test [2], 0%; in test [3], -1.67%; in test [4], 8.38%; in test [5], 42.7%; in [6] it was 1.97%. Moreover, the inhibition in test [7] is 6.98%; in [8] it was 4.41%; in test [9] it was 4.02%; in test [10], 3.07%; in test [11] it was 7.06%; in test [12] it was -0.73%. The inhibition was 0.96% in test [13]; 2.43% in [14]; 2.64% in [15]; 2.5% in test [16]; 2.17% in test [17]; 3.21% in test [18]. In addition, the values for the inhibition in test [19] and in [20] were 3.4% and 7.9%, respectively.
